NPC1 promoter act: activates the NPC1 promoter. Huh7 NPC1 promoter luciferase reporter, 24 h. Potency, µM (titrated, usually from 9.22 µM), without a hit: top-dose activation, actives largely listed as activators. 320,000 compounds, 2.4% hits; further: % of control where 0% means no effect; nearly all actives have a fitted effect of over 60% in size
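Huh7 cells stably carrying NPC1 promoter–luciferase, plated in Opti-MEM with 10% FBS for 2 h, were exposed to compound in DMSO for 24 h at 37 °C; luciferase reagent was added for 10 min and luminescence read.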
ELG1 genotox: inducers of genotoxicity in HEK293T ELG1-luciferase cells; HEK293T ELG1-luciferase reporter, luminescence, 16 h; Potency, µM (titrated, usually from 46 µM), inactives show at the top dose activity change, positive = activation, most hits filed as activators; 330,000 compounds, 1.3% hits; further: % of control where 0% means no effect; nearly all actives have a fitted effect of over 60% in size
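Quantitative HTS format in 1536-well plates. HEK293T ELG1-luciferase reporter cells receive test compound and are incubated 16 hr at 37 °C, 5% CO2; ONE-Glo added, 30 min room temperature, then luminescence read.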
SMN2 splice enh: enhancers of SMN2 splice variant expression. HEK293 SMN2-luciferase splicing reporter, luminescence, 30-36 h. Potency, µM (doses to about 46.1 µM), without a hit: at the top dose activity change, positive = activation, hits mostly activators. 210,000 compounds, 2.8% hits; further: % of control where 0% means no effect; nearly all actives have a fitted effect of over 55% in size
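HEK293 cells carry an SMN2 […]–luciferase reporter in which exon 7 inclusion puts luciferase in frame. Cells were plated 10-12 h before compound addition, then incubated 30-36 h at 37C. ONE-Glo luminescence was read; sodium butyrate at 4.5 mM final served as control.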
FLuc modulator: firefly luciferase modulation, counter-screen for miR-21 project; P08659; purified FLuc, Km substrates, luminescence inhibition; Potency, µM (highest dose often 57.5 µM), inactives show at the top dose activity change, negative = inhibition, most hits filed as inhibitors; 360,000 compounds, 6.9% hits; AID 588342;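 further: plate controls were vehicle for no effect and reference inhibitor for full effect; nearly all actives have a fitted effect of over 55% in size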
Target sequence (P08659 whole entry, looked up): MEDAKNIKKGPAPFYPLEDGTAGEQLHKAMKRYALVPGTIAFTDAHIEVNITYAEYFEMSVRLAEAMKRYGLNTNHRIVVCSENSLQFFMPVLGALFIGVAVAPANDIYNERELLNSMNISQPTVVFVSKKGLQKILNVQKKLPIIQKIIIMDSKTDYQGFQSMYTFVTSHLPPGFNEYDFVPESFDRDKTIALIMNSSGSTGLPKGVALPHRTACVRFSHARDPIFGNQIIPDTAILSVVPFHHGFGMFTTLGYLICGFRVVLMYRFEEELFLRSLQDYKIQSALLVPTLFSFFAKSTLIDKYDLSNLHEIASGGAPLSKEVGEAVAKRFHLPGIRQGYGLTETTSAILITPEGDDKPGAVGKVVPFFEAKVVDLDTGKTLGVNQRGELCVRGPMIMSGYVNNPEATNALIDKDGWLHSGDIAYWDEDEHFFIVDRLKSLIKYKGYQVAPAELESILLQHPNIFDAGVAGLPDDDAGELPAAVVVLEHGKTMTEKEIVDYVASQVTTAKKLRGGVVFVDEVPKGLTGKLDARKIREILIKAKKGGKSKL
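Purified P. pyralis luciferase (10nM final) with 10uM D-luciferin and 10uM ATP (Km levels) in 50mM Tris acetate pH 7.5, 10mM Mg acetate, 0.01% Tween-20, 0.05% BSA; qHTS 6-point titration, ~60 µM downward; luminescence read.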
Rab9 prom act: Rab9 promoter activation | 320,000 compounds, 2.8% hits | Huh7 Rab9 promoter-luciferase reporter, luminescence, 24 h | Potency, µM (doses to about 9.22 µM), for the others: at the highest dose activation, negative = inhibition, usual class: activators; further: % of control where 0% means no effect; nearly all actives have a fitted effect of over 60% in size
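Luciferase signal after 10 min detection reagent at ambient indicates Rab9 promoter upregulation; stably transfected Huh7 cells were treated 24 h with compound in DMSO at 37 °C, 5% CO2.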
* hit, by the source's call; ? = inconclusive; . = not tested or not shown. The list is not random: actives were taken first. Their share in the collection is about 7.4%. The call rests on the fitted dose curve; in most records, active means well fitted curve in the direction sought with a large enough effect; inconclusive means small, poorly fitted or top-dose-only effect, or another doubt; inactive means no such curve, though single readings can be large; an effect the other way counts as inactive or inconclusive. Potency means the concentration at half of the fitted maximal effect.

SMILES	NPC1 promoter act	ELG1 genotox	SMN2 splice enh	FLuc modulator	Rab9 prom act
COc1ccc(NC(=O)CN(C)C(=O)CNC(=O)c2ccc3ccccc3c2)cc1	26%	14%	.	24µM*	?
COc1ccc(C2=NN(S(=O)(=O)c3ccccc3)C(c3ccccc3)C2)cc1 (stereo not drawn)	0%	-3%	.	-2%	0%
Cc1nnc(SCC(=O)Nc2nsc(-c3ccccc3)n2)s1	10%	-4%	16%	?	17%
O=C(OCC(=O)c1c[nH]c2ccccc12)C1=COCCO1	?	?	?	15µM*	3.5µM*
COc1ccc(NC(=O)c2ccco2)cc1NC(=O)COc1ccc(Cl)cc1C	.	.	-12%	-5%	.
CCc1ccc(NC(=O)N(Cc2c[nH]c3ccccc23)C2CCCCCC2)cc1	.	.	5µM*	-7%	.
CC1=C(C(=O)N2CCN(c3cccc(Cl)c3)CC2)C2(CCCCC2)OC1=O	.	.	.	-7%	.
CC(=O)Nc1ccc(OCc2cnc(Cl)s2)cc1	13%	10%	12%	-14%	24%
CCc1ccc2oc(-c3cc(NC(=O)c4cccnc4)cc(C)c3O)nc2c1	.	.	12%	0.85µM*	.
CC(C)(CNC(=O)c1ccc(S(=O)(=O)Nc2cccc(C(F)(F)F)c2)cc1)N1CCOCC1	-1%	0%	.	.	-3%
CCC(C)c1ccc2oc(-c3ccc(NC(=O)c4ncn[nH]4)cc3)nc2c1 (stereo not drawn)	15%	?	26%	2.7µM*	6%
Cc1csc2nc(NC(=O)c3ccccc3)sc(=O)c12	0%	?	.	4.3µM*	18%
Clc1ccc(-c2nnc(C3CCCCC3)o2)cc1	24%	?	27%	?	30%
COc1ccc(NC2=Nc3ccccc3CC2)cc1	2.8µM*	4.5µM*	13µM*	11µM*	1.6µM*
CN(Cc1cccnc1)C(=O)CCCc1c[nH]c2ccccc12	-3%	-5%	.	-9%	0%
O=C(N/N=C/c1cccc(OC(=O)N2CCOCC2)c1)c1cccs1	17%	3%	5%	9.5µM*	19%
O=C(/C=C/Sc1ccc(C(F)(F)F)cn1)c1ccccc1	-14%	6%	.	0.54µM*	-38%
O=C(OCC(=O)N1CCCC1)c1cccc(Br)c1	17%	?	.	-17%	13%
CCOc1ccc(NC(=O)c2ccc(NC(=O)c3ccc(CN4CCOCC4)cc3)cc2)cc1	-2%	?	.	-6%	-14%
CC(/C=C1\SC(=S)N(CCCC(=O)Nc2ccc(C(=O)O)cc2)C1=O)=C\c1ccccc1	17%	16%	-4%	13µM*	28%
COc1cc(OC)cc(-c2c(-c3cccs3)c3cc(-c4ccc5c(c4)OCCO5)ccc3n2C)c1	1%	-1%	.	9%	-9%
COC(=O)c1cc2c(s1)-c1ccccc1OC2	8%	10%	2%	24µM*	-11%
CC(Sc1nnc(NC2CC2)s1)C(=O)Nc1ccc(N2CCOCC2)cc1 (stereo not drawn)	1%	1%	.	-1%	-6%
Nc1ccc2oc(-c3cccs3)nc2c1	3.2µM*	9.2µM*	.	12µM*	3.5µM*
COc1ccc(OC)c(NC(=O)Cn2nc3c(cc2=O)CCCC3)c1	.	.	-6%	-8%	.
SMILES	NPC1 promoter act	ELG1 genotox	SMN2 splice enh	FLuc modulator	Rab9 prom act
O=C(Nc1ccn(Cc2ccccc2)n1)c1ccc2c(c1)OCO2	?	19%	?	5.4µM*	2.8µM*
O=C(OC1CCCCC1)c1ccc(NC(=O)c2ccco2)cc1	?	8%	?	13µM*	3.5µM*
O=C(NC1CC1)c1ccc(F)cc1Cl	9%	1%	0%	3%	0%
CCCN(CCC)C(=O)c1cc([N+](=O)[O-])cc2c1-c1ccc([N+](=O)[O-])cc1C2=C(C#N)C#N	-1%	3%	.	-3%	8%
CC1CCCN(C(=S)Nc2ccc(F)cc2)C1 (stereo not drawn)	-1%	-5%	0%	-18%	3%
Cc1ccc(C)c(OCC(=O)Nc2cccc(C(=O)O)c2)c1C	?	?	13µM*	11µM*	?
COc1cccc(N2C(=O)C(CC(=O)Nc3cccc(F)c3)N(C(C)C)C2=O)c1 (stereo not drawn)	.	.	.	-1%	.
N#CC(Cc1ccc(OC(F)F)cc1)c1nc2ccccc2[nH]1 (stereo not drawn)	?	?	?	8.5µM*	?
COc1ccc(/C=C(\C#N)c2nc3ccccc3n2C)c(OC)c1	.	.	24%	24µM*	.
Cc1ccc(C(=O)NCCc2c[nH]c3ccccc23)s1	3.5µM*	?	.	12µM*	3.2µM*

Bioassay records (PubChem BioAssay)
